Among the data in PubChem BioAssay (Tox21) are Potency and outcome values, retold here.

Records with an inconclusive call do not appear. Activity calls are given as the source filed them. Unless noted, calls come from the whole dose curve; as a rule, active = well fitted curve in the direction sought with a large enough effect in the repeat runs; inconclusive = weak or mixed curves; inactive = no such curve, though single readings can be large; an effect the other way counts as inactive or inconclusive.

Experiment [1] can be described thus: qHTS assay to identify aromatase inhibitors - cell viability counter screen (AID 743084).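 Note: cells stimulated with testosterone during compound exposure; nearly all actives have a fitted effect of over 55% in size.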 Note: potency is the fitted concentration of half-maximal effect. On the technique in general: Quantitative high-throughput screening tests each substance at several concentrations.
The target in experiment [2] is Aryl hydrocarbon receptor (Homo sapiens) (UniProt P35869). Put plainly: qHTS assay to identify small molecule that activate the aryl hydrocarbon receptor (AhR) signaling pathway (AID 743085).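 For activation: HG2L7.5c1 human HepG2 liver cells with stably integrated DRE-driven firefly reporter; series mostly up to about 70 µM.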 Note: nearly all actives have a fitted effect of over 15% in size. Note: potency is the fitted concentration of half-maximal effect. The method in brief: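 Measured in HG2L7.5c1 cells: CellTiter-Fluor signal (30 min incubation, 37C) for viability, then luciferase luminescence (30 min, room temperature). Compound contact time was 24 h at 37C, following a 5 h pre-incubation.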

A short description of experiment [3]: qHTS assay to identify small molecule that activate the aryl hydrocarbon receptor (AhR) signaling pathway - cell viability counter screen (AID 743086). Note: nearly all actives have a fitted effect of over 45% in size. Note: potency is the fitted concentration of half-maximal effect. The method in brief:
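HepG2-AhR-luc (HG2L7.5c1) cells, 4000/well, were preincubated 5 h at 37C, exposed to compound in qHTS format for 24 hr at 37C, then given CellTiter-Fluor for 30 min; viability was read as fluorescence in the reporter wells.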

Experiment [4] can be described thus: qHTS assay to identify small molecule antagonists of the peroxisome proliferator-activated receptor gamma (PPARg) signaling pathway - cell viability counter screen (AID 743194). Note: nearly all actives have a fitted effect of over 55% in size. Note: potency is the fitted concentration of half-maximal effect. The following applies: Potency: co-treated with 50 nM rosiglitazone. The method in brief:
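PPARg-UAS-bla HEK293H cells were plated, rested 5 h at 37 C, then treated with compounds plus rosiglitazone (50 nM final) for 17 h at 37 C; viability was then read by CellTiter-Glo luminescence after 30 min at room temperature.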

The nature of experiment [5]: qHTS assay for small molecule activators of the heat shock response signaling pathway - cell viability counter screen (AID 743209). Note: nearly all actives have a fitted effect of over 50% in size. The essentials:
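Compounds dissolved in DMSO were added to overnight-plated HSE-bla HeLa cells and left 5 h at 37 C. Cell viability was quantified by luminescence using CellTiter-Glo.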

Experiment [6] is described as follows: qHTS assay for small molecule activators of the heat shock response signaling pathway (AID 743210; active = well fitted activation curve with a large enough effect in the signal ratio in the repeat runs, with a control signal flat, not every such curve was filed as active; the % refers to the signal ratio;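 note: HeLa cells with beta-lactamase reporter driven by heat shock elements; series mostly up to about 63 µM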). The method in brief: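 Activation of heat shock element-controlled beta-lactamase expression is measured in HeLa cells by LiveBLAzer FRET fluorescence, with compound exposure lasting 5 h at 37 C and substrate loading 2.5 h at room temperature.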
Experiment [7] addresses Peroxisome proliferator-activated receptor delta (Homo sapiens) (UniProt Q03181). The experiment can be described thus: qHTS assay to identify small molecule agonists of the peroxisome proliferator-activated receptor delta (PPARd) signaling pathway (AID 743212; calls by dose curve). The method in brief:
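Cells expressing a UAS-driven beta-lactamase reporter (PPARd-bla HEK293H) were given test compounds after a 5 h settle and kept at 37 C. Reporter activity was then measured as FRET fluorescence using LiveBLAzer B/G substrate.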

Experiment [8] deals with Peroxisome proliferator-activated receptor gamma (Homo sapiens) (UniProt P37231). The experiment can be described thus: qHTS assay to identify small molecule agonists of the peroxisome proliferator-activated receptor gamma (PPARg) signaling pathway (AID 743094; active = well fitted activation curve with a large enough effect in the signal ratio in the repeat runs, not every such curve was filed as active; the % refers to the signal ratio). The method in brief: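 Agonism was assessed in a beta-lactamase reporter system, HEK293H cells with a stably integrated UAS-bla construct under PPARg control; the 17 h treatment at 37C preceded a 1 h room-temperature FRET substrate read.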

Experiment [9] is described as follows: qHTS assay for small molecule agonists of the antioxidant response element (ARE) signaling pathway - cell viability counter screen (AID 743203; calls by dose curve; note: nearly all actives have a fitted effect of over 55% in size). The method in brief:
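ATP content via CellTiter-Glo luminescence served as the viability measure. Cells: ARE-bla HepG2, 2,000 per well. Exposure: 16 hrs, 37C/5% CO2.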

The nature of experiment [10]: qHTS assay to identify small molecule agonists of the peroxisome proliferator-activated receptor delta (PPARd) signaling pathway - cell viability counter screen (AID 743211). Note: nearly all actives have a fitted effect of over 55% in size. Note: potency is the fitted concentration of half-maximal effect. The essentials: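 Following 5 h plating at 37 C and 5% CO2, PPARd UAS-bla HEK293H cells took up test compounds for 17 h. Viability was quantified by luminescence 30 min after CellTiter-Glo addition at room temperature.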

A short description of experiment [11]: qHTS assay to identify small molecule antagonists of the peroxisome proliferator-activated receptor delta (PPARd) signaling pathway - cell viability counter screen (AID 743213). Note: nearly all actives have a fitted effect of over 50% in size. Note: potency is the fitted concentration of half-maximal effect. The essentials:
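Luminescence from CellTiter-Glo, added after the bla read and incubated 30 min at room temperature, gives viability of HEK293H PPARd-bla cells exposed to compounds for 17 h at 37 C with 300 nM L165041.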

In experiment [12] the target is Peroxisome proliferator-activated receptor delta (Homo sapiens) (UniProt Q03181). The experiment can be described thus: qHTS assay to identify small molecule antagonists of the peroxisome proliferator-activated receptor delta (PPARd) signaling pathway (AID 743215; active = well fitted inhibition curve with a large enough effect in the signal ratio in the repeat runs, not every such curve was filed as active; the % refers to the signal ratio;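 note: cells stimulated with agonist L165041 at 300 nM final during compound exposure; series mostly up to about 62 µM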). The method in brief: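 Here, a reporter line (HEK293H, beta-lactamase under a UAS) measures PPARd signaling. Compounds are tested against agonist L165041 at 300 nM final concentration over 17 h at 37 C, with fluorescence read after substrate.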

The target in experiment [13] is Bile acid receptor (Homo sapiens) (UniProt Q96RI1). Put plainly: qHTS assay to identify small molecule antagonists of the farnesoid-X-receptor (FXR) signaling pathway (AID 743217; active = well fitted inhibition curve with a large enough effect in the signal ratio in the repeat runs, not every such curve was filed as active; the % refers to the signal ratio). The method in brief:
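Test compounds are pin-transferred onto FXR-bla HEK 293T cells, then chenodeoxycholic acid is added at 50 uM final. After 16 h at 37 °C, LiveBLAzer B/G substrate is applied for 2 h at room temperature and fluorescence read.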

Experiment [14] is described as follows: qHTS assay to identify small molecule agonists of the farnesoid-X-receptor (FXR) signaling pathway - cell viability counter screen (AID 743218). Note: nearly all actives have a fitted effect of over 45% in size. The method in brief:
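Quantitative HTS counter screen measuring ATP-based viability via CellTiter-Glo luminescence in HEK 293T cells carrying a UAS-driven beta-lactamase reporter, after 16 h compound exposure at 37 C.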

Experiment [15] addresses Bile acid receptor (Homo sapiens) (UniProt Q96RI1). The experiment can be described thus: qHTS assay to identify small molecule agonists of the farnesoid-X-receptor (FXR) signaling pathway (AID 743220; active = well fitted activation curve with a large enough effect in the signal ratio in the repeat runs, not every such curve was filed as active; the % refers to the signal ratio). The essentials: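 FXR-UAS-bla HEK 293T cells carrying a UAS-driven beta-lactamase reporter were plated for 5 h at 37C/5% CO2, then exposed to DMSO-dissolved Tox21 10K compounds for 16 h at 37C. A LiveBLAzer B/G FRET substrate was loaded for 2 h at room temperature before fluorescence reading.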

Experiment [16] can be described thus: qHTS assay to identify small molecule antagonists of the farnesoid-X-receptor (FXR) signaling pathway - cell viability counter screen (AID 743221; active = well fitted cell-killing curve with a large enough effect in the repeat runs, not every such curve was filed as active; note: nearly all actives have a fitted effect of over 50% in size). The method in brief: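 Compound effects on cell number were measured as CellTiter-Glo luminescence in HEK 293T cells expressing FXR-UAS-bla, after 16 h at 37 C with 50 uM CDCA (final).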
For experiment [17], the target named is Vitamin D3 receptor (Homo sapiens) (UniProt P11473). Put plainly: qHTS assay to identify small molecule agonists of the vitamin D receptor (VDR) signaling pathway (AID 743222; calls by dose curve). The method in brief: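 Tox21 cell reporter format: VDR-bla line, 16 h compound exposure in 5% CO2 at 37C, then fluorescence intensity after 2 h with LiveBLAzer B/G FRET substrate.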

A short description of experiment [18]: qHTS assay for small molecule agonists of the antioxidant response element (ARE) signaling pathway (AID 743202; active = well fitted activation curve with a large enough effect in the signal ratio in the repeat runs, not every such curve was filed as active; the % refers to the signal ratio; note: potency is the fitted concentration of half-maximal effect). The essentials:
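Steps: seed ARE-bla HepG2 cells (2,000/well); incubate 5 h at 37 C; add compounds by pin tool; incubate 16 h at 37 C; add FRET substrate; read fluorescence after 2 h at RT.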

Experiment [19] deals with Vitamin D3 receptor (Homo sapiens) (UniProt P11473). Put plainly: qHTS assay to identify small molecule antagonists of the vitamin D receptor (VDR) signaling pathway (AID 743223; active = well fitted inhibition curve with a large enough effect in the signal ratio in the repeat runs, not every such curve was filed as active; the % refers to the signal ratio). The essentials: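 Beta-lactamase activity in VDR-bla cells is measured by FRET substrate fluorescence (2 h, room temperature) after cells spend 16 h at 37C with test compound and 3 nM final 1alpha,25-dihydroxyvitamin D3.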

Experiment [20] concerns the target Peroxisome proliferator-activated receptor gamma (Homo sapiens) (UniProt P37231). The experiment can be described thus: qHTS assay to identify small molecule antagonists of the peroxisome proliferator-activated receptor gamma (PPARg) signaling pathway (AID 743191; calls by dose curve; note: series mostly up to about 63 µM; nearly all actives have a fitted effect of over 30% in size). The method in brief:
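GeneBLAzer PPARg UAS-bla HEK293H cells carrying a UAS-driven beta-lactamase reporter were plated at 3000 cells/well, preincubated 5 h at 37C, then given compound for 17 h at 37C; LiveBLAzer B/G FRET substrate was read after 1 h at room temperature.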

Peroxisome proliferator-activated receptor gamma (Homo sapiens), sequence (P37231 whole entry, looked up): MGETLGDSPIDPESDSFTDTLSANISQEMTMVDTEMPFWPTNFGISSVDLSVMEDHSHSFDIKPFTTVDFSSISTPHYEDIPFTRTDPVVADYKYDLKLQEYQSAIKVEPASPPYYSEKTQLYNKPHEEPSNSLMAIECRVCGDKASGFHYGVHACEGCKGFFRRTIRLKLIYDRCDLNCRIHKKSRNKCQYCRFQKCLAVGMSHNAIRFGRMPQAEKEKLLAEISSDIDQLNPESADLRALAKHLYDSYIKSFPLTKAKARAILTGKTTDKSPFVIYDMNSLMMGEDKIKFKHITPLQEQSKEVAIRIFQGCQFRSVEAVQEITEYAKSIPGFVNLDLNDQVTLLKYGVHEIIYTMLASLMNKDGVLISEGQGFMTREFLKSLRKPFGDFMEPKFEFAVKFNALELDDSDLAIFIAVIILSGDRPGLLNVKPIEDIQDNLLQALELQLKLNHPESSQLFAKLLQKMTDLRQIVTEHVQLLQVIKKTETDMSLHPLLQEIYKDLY
Aryl hydrocarbon receptor (Homo sapiens), sequence (P35869 whole entry, looked up): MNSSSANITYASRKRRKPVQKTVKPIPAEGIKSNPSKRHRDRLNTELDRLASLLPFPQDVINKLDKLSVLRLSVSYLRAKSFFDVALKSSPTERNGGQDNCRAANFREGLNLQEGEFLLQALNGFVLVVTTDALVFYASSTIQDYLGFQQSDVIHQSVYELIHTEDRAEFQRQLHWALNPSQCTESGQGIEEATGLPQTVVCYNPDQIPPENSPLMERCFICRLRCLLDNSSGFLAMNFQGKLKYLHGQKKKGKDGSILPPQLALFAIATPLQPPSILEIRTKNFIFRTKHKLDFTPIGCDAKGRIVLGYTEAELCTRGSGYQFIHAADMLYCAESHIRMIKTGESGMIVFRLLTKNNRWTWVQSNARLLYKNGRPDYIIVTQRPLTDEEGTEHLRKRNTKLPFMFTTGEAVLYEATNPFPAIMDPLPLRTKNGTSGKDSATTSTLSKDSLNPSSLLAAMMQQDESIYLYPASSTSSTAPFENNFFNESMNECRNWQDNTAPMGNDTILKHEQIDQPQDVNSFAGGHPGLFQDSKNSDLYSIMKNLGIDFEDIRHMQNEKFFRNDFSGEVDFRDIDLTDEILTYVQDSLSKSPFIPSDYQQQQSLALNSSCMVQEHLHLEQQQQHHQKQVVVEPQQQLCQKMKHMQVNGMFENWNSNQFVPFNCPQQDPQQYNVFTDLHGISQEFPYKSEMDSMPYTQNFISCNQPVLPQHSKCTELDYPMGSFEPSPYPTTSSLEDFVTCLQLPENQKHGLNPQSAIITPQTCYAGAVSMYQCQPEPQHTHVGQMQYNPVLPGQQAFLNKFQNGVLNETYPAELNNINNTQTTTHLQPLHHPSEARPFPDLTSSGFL
Bile acid receptor (Homo sapiens), sequence (Q96RI1 whole entry, looked up): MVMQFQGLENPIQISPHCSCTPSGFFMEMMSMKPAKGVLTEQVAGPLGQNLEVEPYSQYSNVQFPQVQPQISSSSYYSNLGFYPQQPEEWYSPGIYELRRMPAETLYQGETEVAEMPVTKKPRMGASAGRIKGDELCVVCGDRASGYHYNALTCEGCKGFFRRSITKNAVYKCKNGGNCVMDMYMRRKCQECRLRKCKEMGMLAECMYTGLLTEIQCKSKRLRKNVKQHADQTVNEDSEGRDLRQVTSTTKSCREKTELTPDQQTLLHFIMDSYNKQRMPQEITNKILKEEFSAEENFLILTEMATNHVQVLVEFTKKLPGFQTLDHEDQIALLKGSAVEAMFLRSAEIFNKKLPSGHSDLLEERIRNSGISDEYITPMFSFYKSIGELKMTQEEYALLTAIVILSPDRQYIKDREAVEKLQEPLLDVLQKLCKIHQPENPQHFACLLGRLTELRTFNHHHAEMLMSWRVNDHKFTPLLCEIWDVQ
Vitamin D3 receptor (Homo sapiens), sequence (P11473 whole entry, looked up): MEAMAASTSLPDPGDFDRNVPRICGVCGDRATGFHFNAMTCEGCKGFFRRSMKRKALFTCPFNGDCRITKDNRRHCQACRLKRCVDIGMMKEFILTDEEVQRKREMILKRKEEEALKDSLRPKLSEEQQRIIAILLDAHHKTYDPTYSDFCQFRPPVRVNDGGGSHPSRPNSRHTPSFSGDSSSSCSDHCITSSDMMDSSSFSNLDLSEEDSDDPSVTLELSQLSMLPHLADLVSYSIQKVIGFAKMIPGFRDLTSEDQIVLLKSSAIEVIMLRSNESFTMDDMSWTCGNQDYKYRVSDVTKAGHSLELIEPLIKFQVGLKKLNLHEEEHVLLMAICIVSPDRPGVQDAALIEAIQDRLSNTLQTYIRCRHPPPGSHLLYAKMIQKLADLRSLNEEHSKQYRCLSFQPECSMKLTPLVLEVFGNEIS
Peroxisome proliferator-activated receptor delta (Homo sapiens), sequence (Q03181 whole entry, looked up): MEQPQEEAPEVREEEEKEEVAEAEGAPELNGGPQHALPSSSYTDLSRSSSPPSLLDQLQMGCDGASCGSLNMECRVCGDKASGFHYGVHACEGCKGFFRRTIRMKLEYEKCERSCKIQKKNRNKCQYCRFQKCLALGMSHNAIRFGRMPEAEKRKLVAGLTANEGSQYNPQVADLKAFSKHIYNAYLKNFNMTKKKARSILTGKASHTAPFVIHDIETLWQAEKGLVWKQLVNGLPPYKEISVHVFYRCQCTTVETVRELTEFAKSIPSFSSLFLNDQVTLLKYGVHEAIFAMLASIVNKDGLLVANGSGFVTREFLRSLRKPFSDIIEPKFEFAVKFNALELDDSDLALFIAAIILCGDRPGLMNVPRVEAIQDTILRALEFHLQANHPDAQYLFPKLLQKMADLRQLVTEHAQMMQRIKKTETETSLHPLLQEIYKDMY

Regarding `COCCOCCO`, the Potency result in [1], in experiment [2], in experiment [3], in [4] and in [5] was “inactive” each time. For the same molecule, the call in experiment [6] and in experiment [7] was inactive.
Turning to `CCOc1ccc(C(C)(C)COCc2cccc(Oc3ccccc3)c2)cc1`, the Potency result in [1], in experiment [2], in [3], in [8], in [9] and in [5] was “inactive” in each case. For the same molecule, the Potency result in experiment [10], in [11], in [12], in [13], in experiment [14] and in experiment [16] was “inactive” each time. In addition, the call in experiment [6], in experiment [7] and in experiment [15] was inactive.
`CCC(COC(=O)c1cc(OC)c(OC)c(OC)c1)(c1ccccc1)N(C)C` (centres undefined): the Potency entry in [1], in experiment [2], in experiment [3], in [4], in [9] and in [5] was “inactive” throughout. Besides, the Potency entry in experiment [11], in [14] and in [16] was “inactive” throughout. Moreover, the molecule was classed as inactive in [6], in [7] and in experiment [17].
As for `O=C(O)C1(c2ccc3c(c2)OC[C@H](Cc2ccc(-c4ccccc4)cc2)[C@H]3O)CCCC1`, the Potency entry in [1], in [2], in experiment [3] and in experiment [13] was “inactive” each time. Further, the Potency in experiment [4] was 43.6 µM (active); in experiment [10], 49 µM (active); in experiment [11], 43.6 µM (active).
`Nc1ccc(N=Nc2ccc(-c3ccc(N=Nc4c(S(=O)(=O)O)cc5cc(S(=O)(=O)O)c(N=Nc6ccccc6)c(O)c5c4N)cc3)cc2)c(N)c1`: the results for the Potency in experiment [1], in experiment [2] and in experiment [3] were 31.3 µM (active), 5.56 µM (active) and 39.4 µM (active), respectively. The Potency result in experiment [18], in experiment [9], in experiment [5] and in [10] was “inactive” each time. The call in [7] and in experiment [19] was inactive.
Turning to `O=C1NCN(c2ccccc2)C12CCN(CCCOc1ccc(F)cc1)CC2`, the Potency result in [1], in experiment [2], in [8], in experiment [5], in experiment [11] and in experiment [12] was “inactive” throughout. In [16], the Potency entry is “inactive”. Further, the Potency is 5.31 µM (active) in experiment [3] and 2.37 µM (active) in experiment [18]. Moreover, the result in experiment [7], in [15] and in [17] was inactive.
Consider `CC1(C)[C@H](C=C(Cl)Cl)[C@@H]1C(=O)O[C@@H](C#N)c1cccc(Oc2ccccc2)c1`, for which the Potency entry in experiment [1], in experiment [2], in experiment [3], in experiment [18], in [9] and in experiment [5] was “inactive” in each case. In addition, the Potency result in experiment [11], in experiment [14] and in experiment [16] was “inactive” throughout. Moreover, the result in experiment [19] was inactive.
Take `CCCCCCCCCCOC(=O)c1ccccc1C(=O)OCCCCCCCCCC`: the Potency result in [1], in [2], in experiment [3], in experiment [4], in [18] and in experiment [9] was “inactive” throughout. The Potency result in [5], in [10], in [11], in experiment [12], in [13] and in [16] was “inactive” throughout. The result in [6], in experiment [7] and in [15] was inactive.
In the case of `O=C(C(Cl)(Cl)Cl)C(Cl)(Cl)Cl`, the Potency result in [1], in experiment [2], in [3], in experiment [8], in experiment [18] and in [9] was “inactive” throughout. In addition, the Potency entry in [5], in [10], in experiment [11], in [12], in experiment [13] and in experiment [14] was “inactive” in each case. In experiment [16], the Potency result is “inactive”. Further, the result in [6], in [7], in [15], in experiment [17] and in experiment [19] was inactive.
For the molecule `CS/C(C)=N/OC(=O)N(C)SN(C)C(=O)O/N=C(\C)SC`, the Potency result in experiment [1], in [2], in [8], in experiment [18], in experiment [9] and in experiment [5] was “inactive” in each case. For the same molecule, the Potency entry in [10], in [11], in experiment [13], in experiment [14] and in experiment [16] was “inactive” in each case. In addition, the molecule was called inactive in experiment [7] and in experiment [15].
With `COC(=O)C(Br)CBr` (centres undefined), the Potency entry in experiment [1], in experiment [2], in [3], in experiment [9], in [5] and in experiment [11] was “inactive” in each case. Moreover, the Potency result in [12], in experiment [14] and in experiment [16] was “inactive” in each case. In addition, the outcome in experiment [6], in experiment [7] and in experiment [19] was inactive.
Turning to `O=C(CBr)OCc1ccccc1`, the Potency entry in experiment [1], in experiment [2], in experiment [8], in experiment [18], in experiment [9] and in [5] was “inactive” in each case. In addition, the Potency result in experiment [10], in [11], in experiment [12], in [13], in [14] and in experiment [16] was “inactive” throughout. The molecule was classed as inactive in [6], in [7], in experiment [15], in [17] and in experiment [19].
Consider `Clc1cccc(SC2CCNCC2)n1`, for which the Potency entry in experiment [1], in experiment [2], in [20], in experiment [4], in [18] and in [9] was “inactive” in each case. The Potency entry in [5], in [10], in [11], in [12], in [13] and in experiment [14] was “inactive” throughout. For the same molecule, the Potency result in experiment [16] was “inactive”. Besides, the molecule was classed as inactive in [6], in [7], in experiment [15] and in [19].
